# According to PubChem BioAssay (EPA / NIEHS):
# Where “and” joins values, the source holds several entries; their conditions need not be identical. Identical values can stand only once. Inconclusive results are not listed. Calls of active or inactive are those of the source. The calls were made as follows: active = hit-call score of the fitted dose curve at least 0.9, where 1 is the maximum; inconclusive = response in the unintended direction; inactive = score below 0.9.
# Legend:
# [1] = molecular target: rat Constitutive Nitric Oxide Synthase (CNOS), Nos1 (gene 24598) (UniProt P29476); experiment: NVS_ENZ_rCNOS: NovaScreen (NVS) Enzymatic Assay for rat Constitutive Nitric Oxide Synthase (CNOS) (AID 2283236)
# rat Constitutive Nitric Oxide Synthase (CNOS), Nos1 (gene 24598), sequence (P29476 whole entry, looked up): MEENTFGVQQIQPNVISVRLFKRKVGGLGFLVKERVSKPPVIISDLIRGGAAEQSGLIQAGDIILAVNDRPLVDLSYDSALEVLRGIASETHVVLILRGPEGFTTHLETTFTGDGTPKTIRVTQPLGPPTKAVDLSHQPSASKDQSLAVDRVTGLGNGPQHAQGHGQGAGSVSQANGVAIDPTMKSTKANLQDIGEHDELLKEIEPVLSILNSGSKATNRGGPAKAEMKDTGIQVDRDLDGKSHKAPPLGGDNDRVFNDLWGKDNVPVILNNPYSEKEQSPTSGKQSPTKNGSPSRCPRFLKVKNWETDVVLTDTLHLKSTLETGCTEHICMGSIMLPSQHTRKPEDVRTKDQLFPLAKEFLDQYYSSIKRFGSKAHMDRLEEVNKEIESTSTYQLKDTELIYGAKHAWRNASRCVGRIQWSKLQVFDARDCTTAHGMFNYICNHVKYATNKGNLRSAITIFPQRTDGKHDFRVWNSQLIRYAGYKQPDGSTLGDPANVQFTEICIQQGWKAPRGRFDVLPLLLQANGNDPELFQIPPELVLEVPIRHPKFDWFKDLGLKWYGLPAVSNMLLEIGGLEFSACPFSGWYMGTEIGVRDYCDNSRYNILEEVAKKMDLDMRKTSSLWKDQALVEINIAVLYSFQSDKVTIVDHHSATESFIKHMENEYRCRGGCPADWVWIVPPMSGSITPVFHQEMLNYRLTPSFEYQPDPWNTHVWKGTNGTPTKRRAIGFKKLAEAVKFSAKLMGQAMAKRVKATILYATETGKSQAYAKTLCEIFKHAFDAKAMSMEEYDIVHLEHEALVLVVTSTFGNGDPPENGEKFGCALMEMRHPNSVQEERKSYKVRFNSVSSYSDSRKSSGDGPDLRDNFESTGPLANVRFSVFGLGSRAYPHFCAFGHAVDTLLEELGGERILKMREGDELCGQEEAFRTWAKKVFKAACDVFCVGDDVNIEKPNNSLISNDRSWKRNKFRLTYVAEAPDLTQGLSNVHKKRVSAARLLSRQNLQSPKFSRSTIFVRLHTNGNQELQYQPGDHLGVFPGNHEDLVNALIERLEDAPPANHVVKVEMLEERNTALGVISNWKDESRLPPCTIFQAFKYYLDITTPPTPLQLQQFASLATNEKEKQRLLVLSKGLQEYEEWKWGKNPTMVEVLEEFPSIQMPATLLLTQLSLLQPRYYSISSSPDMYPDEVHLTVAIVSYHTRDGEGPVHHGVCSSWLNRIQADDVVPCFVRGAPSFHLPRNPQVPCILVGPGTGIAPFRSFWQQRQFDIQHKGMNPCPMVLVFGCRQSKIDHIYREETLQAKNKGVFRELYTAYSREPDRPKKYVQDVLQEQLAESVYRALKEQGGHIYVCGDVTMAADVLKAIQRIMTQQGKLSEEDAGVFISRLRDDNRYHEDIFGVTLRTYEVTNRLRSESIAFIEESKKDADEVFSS
# In short: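 Single 25 uM duplicate screen, then concentration series to 50 uM for chemicals meeting threshold. Rat brain membrane-derived CNOS activity detected radiometrically by filtration and scintillation counting, 1 h after compound addition; DMSO as baseline.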
# [2] = molecular target: sheep Cyclooxygenase-2 (Cox2), PTGS2 (gene 443460) (UniProt P79208); experiment: NVS_ENZ_oCOX2: NovaScreen (NVS) Enzymatic Assay for sheep Cyclooxygenase-2 (Cox2) (AID 2283231)
# In short: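 Enzyme from ovine placenta, cell-free; colorimetric absorbance read 0.66 hour after dosing, loss of signal vs DMSO. Screened in duplicate at 25 uM, then concentration-response up to 50 uM.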
# [3] = molecular target: sheep Cyclooxygenase-1 (Cox1), PTGS1 (gene 443551) (UniProt P05979); experiment: NVS_ENZ_oCOX1: NovaScreen (NVS) Enzymatic Assay for sheep Cyclooxygenase-1 (Cox1) (AID 2283239);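 also: actives reduce cyclooxygenase activity so potencies are for inhibitors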
# sheep Cyclooxygenase-1 (Cox1), PTGS1 (gene 443551), sequence (P05979 whole entry, looked up): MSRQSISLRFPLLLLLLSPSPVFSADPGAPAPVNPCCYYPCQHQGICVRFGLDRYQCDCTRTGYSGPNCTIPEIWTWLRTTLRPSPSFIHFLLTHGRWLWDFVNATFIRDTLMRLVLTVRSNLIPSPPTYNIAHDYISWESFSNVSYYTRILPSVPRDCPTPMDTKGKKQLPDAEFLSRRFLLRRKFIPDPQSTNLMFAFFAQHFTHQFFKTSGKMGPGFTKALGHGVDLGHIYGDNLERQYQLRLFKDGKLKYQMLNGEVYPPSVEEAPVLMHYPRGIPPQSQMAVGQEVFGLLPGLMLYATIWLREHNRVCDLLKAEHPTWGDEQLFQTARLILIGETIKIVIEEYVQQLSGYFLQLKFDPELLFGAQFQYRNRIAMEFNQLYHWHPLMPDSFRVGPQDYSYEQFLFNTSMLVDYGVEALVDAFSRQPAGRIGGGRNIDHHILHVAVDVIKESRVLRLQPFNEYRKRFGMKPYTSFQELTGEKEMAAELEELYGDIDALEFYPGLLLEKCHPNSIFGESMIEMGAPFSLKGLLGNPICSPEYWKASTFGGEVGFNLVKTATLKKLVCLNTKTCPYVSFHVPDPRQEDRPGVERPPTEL
# In short: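 Ovine seminal vesicle extract; absorbance (colorimetric) enzyme read-out at 0.66 h post-dose. Primary: single conc 25 uM, duplicate. Follow-up: concentration series on actives. Activity = signal loss vs DMSO baseline.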
# [4] = molecular target: bovine Dopamine Receptor (DR), Non-selective Binding, DRD1 (gene 281125) (UniProt Q95136); experiment: NVS_GPCR_bDR_NonSelective: NovaScreen (NVS) G Protein-Coupled Receptor Assay for bovine Dopamine Receptor (DR), Non-selective Binding (AID 2283241)
# In short: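 Filter-based radioligand binding with bovine striatal membrane, incubated 1 h; DMSO as negative baseline. Initial duplicate single-point test at 25 uM preceded concentration series for actives.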
# [5] = molecular target: Adenosine receptor A1 (Bos taurus) (UniProt P28190); experiment: NVS_GPCR_bAdoR_NonSelective: NovaScreen (NVS) G Protein-Coupled Receptor Assay for bovine Adenosine Receptor (AdoR), Non-selective Binding (AID 2283244)
# Adenosine receptor A1 (Bos taurus), sequence (P28190 whole entry, looked up): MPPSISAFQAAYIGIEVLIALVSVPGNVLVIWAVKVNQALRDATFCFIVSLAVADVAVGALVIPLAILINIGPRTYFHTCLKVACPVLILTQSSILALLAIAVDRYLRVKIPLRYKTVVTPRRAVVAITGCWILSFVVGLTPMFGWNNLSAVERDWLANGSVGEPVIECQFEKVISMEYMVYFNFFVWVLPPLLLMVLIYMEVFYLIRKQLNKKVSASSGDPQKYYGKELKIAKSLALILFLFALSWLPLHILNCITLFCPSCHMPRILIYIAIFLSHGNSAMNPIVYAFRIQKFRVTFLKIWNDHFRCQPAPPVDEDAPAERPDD
# In short: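 Cell-free binding with membranes from bovine striatum: radioligand displaced by test chemical, read after 1 h by filtration and scintillation. Single-point 25 uM duplicate primary, 50 uM top concentration in follow-up curves, DMSO baseline.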
# [6] = NVS_GPCR_bNPY_NonSelective: NovaScreen (NVS) G Protein-Coupled Receptor Assay for bovine Neuropeptide Y (NPY) Receptor, Non-selective Binding (AID 2283245)
# Description: NVS_GPCR_bNPY_NonSelective is a biochemical, single-readout assay that uses extracted gene-proteins from Bovine hippocampal membranes in a tissue-based cell-free assay. Measurements were taken 1 hour after chemical dosing in a 96-well plate.NVS_GPCR_bNPY_NonSelective is one of one assay component(s) measured or calculated from the NVS_GPCR_bNPY_NonSelective assay. It is designed to make measurements of radioligand binding, a form of binding reporter, as detected with scintillation counting signals by Filter-based radiodetection technology.Data from the assay component NVS_GPCR_bNPY_NonSelective was analyzed into 1 assay endpoint. This assay endpoint, NVS_GPCR_bNPY_NonSelective, was analyzed in the positive analysis fitting direction relative to DMSO as the negative control and baseline of activity. Using a type of binding reporter, loss-of-signal activity can be used to understand changes in the binding as they relate to the gene NPY. Furthermore, this assay endpoint can be referred to as a primary readout, because the performed assay has only produced 1 assay endpoint. To generalize the intended target to other relatable targets, this assay endpoint is annotated to the gpcr intended target family, where the subfamily is rhodopsin-like receptor. […]
# [7] = molecular target: human Vascular Endothelial Growth Factor Receptor 3 (VEGFR3), FLT4 (gene 2324) (UniProt P35916); experiment: NVS_ENZ_hVEGFR3: NovaScreen (NVS) Enzymatic Assay for human Vascular Endothelial Growth Factor Receptor 3 (VEGFR3) (AID 2283229)
# human Vascular Endothelial Growth Factor Receptor 3 (VEGFR3), FLT4 (gene 2324), sequence (P35916 whole entry, looked up): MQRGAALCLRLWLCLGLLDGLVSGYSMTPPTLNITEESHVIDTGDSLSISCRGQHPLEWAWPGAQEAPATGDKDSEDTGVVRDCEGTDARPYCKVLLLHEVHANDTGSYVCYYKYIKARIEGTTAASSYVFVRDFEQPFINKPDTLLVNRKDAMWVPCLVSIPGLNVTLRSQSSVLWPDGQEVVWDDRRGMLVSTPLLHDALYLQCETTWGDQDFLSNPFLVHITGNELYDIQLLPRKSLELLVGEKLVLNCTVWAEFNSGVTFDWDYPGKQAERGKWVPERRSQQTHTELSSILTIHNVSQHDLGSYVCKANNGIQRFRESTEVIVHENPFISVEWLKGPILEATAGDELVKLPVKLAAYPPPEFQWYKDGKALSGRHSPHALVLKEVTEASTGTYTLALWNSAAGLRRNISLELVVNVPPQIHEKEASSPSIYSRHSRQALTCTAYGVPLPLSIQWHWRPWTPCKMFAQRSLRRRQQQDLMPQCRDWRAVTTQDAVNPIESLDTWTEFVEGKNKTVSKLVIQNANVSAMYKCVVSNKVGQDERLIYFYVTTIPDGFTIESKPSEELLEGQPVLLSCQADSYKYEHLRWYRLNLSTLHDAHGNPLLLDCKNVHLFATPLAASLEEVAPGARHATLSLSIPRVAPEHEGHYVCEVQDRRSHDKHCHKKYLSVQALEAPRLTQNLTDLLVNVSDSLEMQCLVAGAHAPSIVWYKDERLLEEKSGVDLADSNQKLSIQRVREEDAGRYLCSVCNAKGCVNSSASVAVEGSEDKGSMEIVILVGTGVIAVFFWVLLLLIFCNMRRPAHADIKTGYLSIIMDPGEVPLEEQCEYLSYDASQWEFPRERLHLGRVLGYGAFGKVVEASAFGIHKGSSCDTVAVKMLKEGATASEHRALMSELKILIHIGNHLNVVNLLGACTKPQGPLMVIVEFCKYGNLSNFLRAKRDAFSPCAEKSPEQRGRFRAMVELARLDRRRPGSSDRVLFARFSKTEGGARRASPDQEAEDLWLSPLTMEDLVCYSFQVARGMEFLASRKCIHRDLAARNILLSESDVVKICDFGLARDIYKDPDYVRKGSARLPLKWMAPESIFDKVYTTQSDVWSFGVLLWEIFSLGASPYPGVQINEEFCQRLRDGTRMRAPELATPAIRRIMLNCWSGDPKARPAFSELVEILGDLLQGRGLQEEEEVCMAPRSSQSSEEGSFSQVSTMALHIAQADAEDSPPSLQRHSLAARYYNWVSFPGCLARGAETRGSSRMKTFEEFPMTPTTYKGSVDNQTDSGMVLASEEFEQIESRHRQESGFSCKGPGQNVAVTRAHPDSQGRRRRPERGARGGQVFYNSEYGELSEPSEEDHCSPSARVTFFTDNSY
# In short: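 Chemicals first run in duplicate at 25 uM, with actives re-tested in concentration series to a top of 50 uM. Recombinant VEGFR3 activity measured after 1 h via fluorescence with mobility-shift product separation; inhibition fitted relative to DMSO.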
# [8] = molecular target: human Vascular Endothelial Growth Factor Receptor 2 (VEGFR2), KDR (gene 3791) (UniProt P35968); experiment: NVS_ENZ_hVEGFR2: NovaScreen (NVS) Enzymatic Assay for human Vascular Endothelial Growth Factor Receptor 2 (VEGFR2) (AID 2283230)
# human Vascular Endothelial Growth Factor Receptor 2 (VEGFR2), KDR (gene 3791), sequence (P35968 whole entry, looked up): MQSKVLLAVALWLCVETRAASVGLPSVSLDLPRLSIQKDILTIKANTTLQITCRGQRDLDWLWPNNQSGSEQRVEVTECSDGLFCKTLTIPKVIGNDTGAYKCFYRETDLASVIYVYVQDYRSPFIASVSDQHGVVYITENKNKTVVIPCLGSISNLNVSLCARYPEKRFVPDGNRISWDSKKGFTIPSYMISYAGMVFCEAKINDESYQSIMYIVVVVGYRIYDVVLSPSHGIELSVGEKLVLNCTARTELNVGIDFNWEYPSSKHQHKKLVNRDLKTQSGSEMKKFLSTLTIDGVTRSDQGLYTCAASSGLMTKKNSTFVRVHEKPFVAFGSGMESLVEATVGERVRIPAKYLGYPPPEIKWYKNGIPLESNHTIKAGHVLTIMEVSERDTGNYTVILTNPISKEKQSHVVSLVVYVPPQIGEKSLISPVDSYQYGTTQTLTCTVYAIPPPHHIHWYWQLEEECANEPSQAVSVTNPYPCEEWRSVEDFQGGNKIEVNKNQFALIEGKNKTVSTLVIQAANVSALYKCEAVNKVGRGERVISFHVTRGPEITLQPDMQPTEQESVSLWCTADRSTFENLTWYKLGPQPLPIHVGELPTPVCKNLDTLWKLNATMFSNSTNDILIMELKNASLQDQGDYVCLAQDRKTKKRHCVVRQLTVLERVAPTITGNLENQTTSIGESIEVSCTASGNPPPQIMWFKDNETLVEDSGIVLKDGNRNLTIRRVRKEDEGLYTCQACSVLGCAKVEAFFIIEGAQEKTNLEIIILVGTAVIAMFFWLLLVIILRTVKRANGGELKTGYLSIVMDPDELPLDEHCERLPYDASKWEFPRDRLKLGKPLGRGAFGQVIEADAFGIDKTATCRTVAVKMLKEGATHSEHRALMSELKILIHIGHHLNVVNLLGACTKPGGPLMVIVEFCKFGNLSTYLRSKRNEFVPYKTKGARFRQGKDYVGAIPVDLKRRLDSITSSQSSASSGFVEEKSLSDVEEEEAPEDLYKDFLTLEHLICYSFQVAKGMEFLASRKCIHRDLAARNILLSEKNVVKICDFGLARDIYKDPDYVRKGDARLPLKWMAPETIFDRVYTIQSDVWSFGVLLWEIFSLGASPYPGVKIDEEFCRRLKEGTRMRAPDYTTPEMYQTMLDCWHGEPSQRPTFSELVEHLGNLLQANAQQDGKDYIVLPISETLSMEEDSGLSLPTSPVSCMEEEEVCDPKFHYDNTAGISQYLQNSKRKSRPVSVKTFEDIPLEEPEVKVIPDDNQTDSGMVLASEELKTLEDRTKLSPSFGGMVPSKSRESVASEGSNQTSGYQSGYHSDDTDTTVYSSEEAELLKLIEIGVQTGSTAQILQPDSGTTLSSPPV
# In short: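 Cell-free recombinant VEGFR2 kinase, fluorescent substrate with electrophoretic mobility-shift separation; read 1 h after dosing. Screened at 25 uM in duplicate, hits to concentration-response up to 50 uM; loss-of-signal versus DMSO.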
# [9] = molecular target: rat Catechol-O-Methyl Transferase (COMT), Comt (gene 24267) (UniProt P22734); experiment: NVS_ENZ_rCOMT: NovaScreen (NVS) Enzymatic Assay for rat Catechol-O-Methyl Transferase (COMT) (AID 2283235)
# In short: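 Rat dorsal striatum extract served as COMT source; product quantified by HPLC/spectrophotometry, read at 0 h after dosing. Primary single-concentration screen at 25 uM, followed by concentration series to a 50 uM maximum.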
# [10] = tested on: bovine Histamine 1 Receptor (H1), gene 281231; experiment: NVS_GPCR_bH1: NovaScreen (NVS) G Protein-Coupled Receptor Assay for bovine Histamine 1 Receptor (H1) (AID 2283246)
# In short: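 Hits from a 25 uM duplicate primary screen were retested in concentration series (top 50 uM); binding measured as scintillation-counted displacement of radioligand from bovine cerebellar membranes after 1 h, normalised to DMSO.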
smiles,measurement,setting,value
COC(=O)c1ccc(CNS(C)(=O)=O)cc1S(=O)(=O)NC(=O)Nc1nc(OC)cc(OC)n1,AC50,[1],7.99 µM (active)
C[C@]12C[C@H](O)[C@H]3[C@@H](CCC4=CC(=O)CC[C@@]43C)[C@@H]1CC[C@@H]2C(=O)CO,outcome,[2],inactive
same,outcome,[3],inactive
CCCN(CCC)c1c([N+](=O)[O-])cc(C(F)(F)F)c(N)c1[N+](=O)[O-],outcome,[3],inactive
same,outcome,[4],inactive
same,outcome,[5],inactive
CCNc1nc(N)nc(Cl)n1,outcome,[5],inactive
CC(C)(C)[C@@H](O)[C@@H](Cc1ccc(Cl)cc1)n1cncn1,AC50,[6],46.6 µM (active)
CCOC(=O)c1ccc(O)cc1,outcome,[7],inactive
CCCCC(CC)COC(=O)c1ccccc1C(=O)O (stereo not given),outcome,[1],inactive
CCOC(=O)[C@H](C)Oc1ccc(Oc2nc3ccc(Cl)cc3o2)cc1,AC50,[1],9.56 µM (active)
CCOC(=O)C(C)Oc1ccc(Oc2nc3ccc(Cl)cc3o2)cc1 (stereo not given),outcome,[1],inactive
S=C([S-])NCCNC(=S)[S-].[Mn+2],AC50,[8],13.8 µM (active)
CC(=O)[C@H]1CC[C@H]2[C@@H]3CCC4=CC(=O)CC[C@]4(C)[C@H]3CC[C@]12C,AC50,[3],17.7 µM (active)
CC(C)(c1ccc(O)cc1)c1ccc(O)cc1,outcome,[7],inactive
same,outcome,[8],inactive
same,outcome,[2],inactive
same,outcome,[3],inactive
S=C(S)NCCNC(=S)S.[Mn+2].[S-]C([S-])=NCCN=C([S-])[S-].[Zn+2],AC50,[7],2.42 µM (active) and 1.31 µM (active)
same,AC50,[8],4.23 µM (active) and 3.35 µM (active)
same,AC50,[2],12.5 µM (active)
same,AC50,[9],21.1 µM (active)
same,outcome,[3],inactive
O=C(c1ccc(O)cc1O)c1ccc(O)cc1O,AC50,[8],14.6 µM (active)
same,AC50,[5],3.39 µM (active)
O=C(O)C1(C(=O)Nc2ccc(Cl)cc2Cl)CC1,AC50,[7],14.9 µM (active)
same,outcome,[8],inactive
CC(=O)S[C@@H]1CC2=CC(=O)CC[C@]2(C)[C@H]2CC[C@@]3(C)[C@@H](CC[C@@]34CCC(=O)O4)[C@H]12,outcome,[10],inactive
N#CSCSc1nc2ccccc2s1,outcome,[8],inactive
same,AC50,[1],6.64 µM (active)
same,outcome,[3],inactive
COCCO,outcome,[7],inactive
COC(=O)c1cccc(C)c1S(=O)(=O)NC(=O)Nc1nc(OCC(F)(F)F)nc(N(C)C)n1,AC50,[5],5.12 µM (active)
N[C@@H](Cc1cc(I)c(Oc2ccc(O)c(I)c2)c(I)c1)C(=O)O,AC50,[8],6.72 µM (active)
same,AC50,[5],3.2 µM (active)
